# This is part of a sample that, as a whole, favours compounds with a hit. Of some 79,000 tested, about 15% had one in any assay. Unmarked numbers belong to inactive results. The source made the active and inactive calls. Rule as the data show it: active = growth inhibition above about 70%; inactive = the rest.
# How the values were obtained:
# [1] = NCI Yeast Anticancer Drug Screen. Data for the rad50 strain (AID 155);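 also: 0% = growth of vehicle-only cultures of the same strain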; settings: S. cerevisiae rad50 strain growth inhibition, active compounds read high
# In short: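 A DNA repair-deficient yeast mutant serves as the test organism; compound-induced growth inhibition is calculated against vehicle-treated cells.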
# [2] = NCI Yeast Anticancer Drug Screen. Data for the mec2-1 strain (AID 157); settings: S. cerevisiae mec2-1 strain, active compounds read high
# In short: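 mec2-1 yeast strain, carrying an alteration in DNA damage repair or cell cycle control, was exposed to compounds; growth inhibition was measured relative to vehicle-treated controls.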
# [3] = NCI Yeast Anticancer Drug Screen. Data for the sgs1 mgt1 strain (AID 161);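 also: 0% = growth of cultures given vehicle only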; settings: S. cerevisiae sgs1 mgt1 strain, active compounds read high
# In short: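 This yeast growth screen uses a strain with defined DNA-repair lesions; compound-treated growth is compared with vehicle-treated growth.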
# [4] = NCI Yeast Anticancer Drug Screen. Data for the cln2 rad14 strain (AID 165);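 also: 0% = growth equal to vehicle treated cultures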; settings: S. cerevisiae cln2 rad14 strain, active compounds read high
# In short: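 Yeast carrying cln2 and rad14 alterations (cell cycle control and DNA damage repair) were exposed to compounds. Growth inhibition was measured against vehicle-treated controls.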
# [5] = NCI Yeast Anticancer Drug Screen. Data for the bub3 strain (AID 167); settings: S. cerevisiae bub3 mutant strain, active compounds read high
# In short: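 Inhibition values come from growth of compound-treated mutant yeast normalised to vehicle-treated controls.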
# [6] = NCI Yeast Anticancer Drug Screen. Data for the mlh1 rad18 strain (AID 175); settings: S. cerevisiae mlh1 rad18 strain growth inhibition, active compounds read high
# In short: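 Growth inhibition of the yeast strain was measured after compound exposure and expressed relative to vehicle-treated controls. The strain carries defined defects in DNA damage repair.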
# [7] = NCI Yeast Anticancer Drug Screen. Data for the wt2 strain (AID 169);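 also: 0% = growth of vehicle-treated yeast cultures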; settings: S. cerevisiae wt2 strain growth inhibition, active compounds read high
# In short: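 Yeast cells were exposed to test compounds, and growth inhibition was measured relative to vehicle-treated controls.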
# [8] = NCI Yeast Anticancer Drug Screen. Data for the rad50EPP+ strain (AID 151);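 also: 0% = growth of vehicle-treated control cultures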; settings: S. cerevisiae rad50 mutant strain, active compounds read high
# In short: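 Yeast strain carrying rad50 alteration (rad50EPP+) exposed to compounds; growth inhibition measured relative to vehicle-treated controls.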
# [9] = NCI Yeast Anticancer Drug Screen. Data for the mgt1 strain (AID 153); settings: S. cerevisiae mgt1 mutant growth inhibition, active compounds read high
# In short: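 Yeast mgt1 strain (DNA repair/cell-cycle alteration panel) exposed to compounds; growth inhibition measured relative to vehicle-treated controls.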
# [10] = NCI Yeast Anticancer Drug Screen. Data for the CLN2oe strain (AID 163);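 also: 0% = growth of vehicle-only control cultures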; settings: S. cerevisiae CLN2oe strain, at 1.2 µM, active compounds read high
# In short: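 Yeast cells carrying a defined cell-cycle control alteration were exposed to test compounds. Growth inhibition was scored against vehicle-treated control cultures.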
# [11] = at 5.0 µM (retest, dose inferred, filed as 0.5)
# [12] = at 50.0 µM (retest, dose inferred, filed as 5.0)
structure (smiles),measurement,setting,value
COC(COC(N)=O)C1=C(N2CC2)C(=O)C(C)=C(N2CC2)C1=O (configuration not stated),growth inhibition,[1]; [11],47%
same,growth inhibition,[1]; [12],98% (active)
same,growth inhibition,[1]; at 50.0 µM,66.1%
same,growth inhibition,[2]; [11],39%
same,growth inhibition,[2]; [12],99% (active)
same,growth inhibition,[2]; at 50.0 µM,71.2% (active)
same,growth inhibition,[3]; [11],50%
same,growth inhibition,[3]; [12],99% (active)
same,growth inhibition,[3]; at 50.0 µM,43.3%
same,growth inhibition,[4]; [11],40%
same,growth inhibition,[4]; [12],98% (active)
same,growth inhibition,[4]; at 50.0 µM,50.6%
same,growth inhibition,[5]; [11],42%
same,growth inhibition,[5]; [12],99% (active)
same,growth inhibition,[5]; at 50.0 µM,24.9%
same,growth inhibition,[6]; [11],76% (active)
same,growth inhibition,[6]; [12],97% (active)
NC(C(=O)O)c1ccccc1Cl (configuration not stated),growth inhibition,[1]; [11],-161%
same,growth inhibition,[1]; [12],-142%
same,growth inhibition,[1]; at 50.0 µM,21%
same,growth inhibition,[2]; [11],-51%
same,growth inhibition,[2]; [12],-48%
same,growth inhibition,[2]; at 50.0 µM,1.65%
same,growth inhibition,[3]; [11],-64%
same,growth inhibition,[3]; [12],-57%
same,growth inhibition,[3]; at 50.0 µM,-2.5%
same,growth inhibition,[4]; [11],-61%
same,growth inhibition,[4]; [12],-56%
same,growth inhibition,[4]; at 50.0 µM,73.1% (active)
same,growth inhibition,[5]; [11],-68%
same,growth inhibition,[5]; [12],-69%
same,growth inhibition,[5]; at 50.0 µM,-3.55%
[Pt].c1ccc(P(CCP(c2ccccc2)c2ccccc2)CCP(c2ccccc2)c2ccccc2)cc1,growth inhibition,[1]; at 1.2 µM,-13%
same,growth inhibition,[1]; at 3.7 µM,11%
same,growth inhibition,[1]; [11],22%
same,growth inhibition,[1]; at 11.0 µM,23%
same,growth inhibition,[1]; at 33.0 µM,94% (active)
same,growth inhibition,[1]; [12],90% (active)
same,growth inhibition,[1]; at 50.0 µM,79% (active)
same,growth inhibition,[1]; at 100.0 µM,93% (active)
same,growth inhibition,[2]; at 1.2 µM,-27%
same,growth inhibition,[2]; at 3.7 µM,-14%
same,growth inhibition,[2]; [11],-3%
same,growth inhibition,[2]; at 11.0 µM,6%
same,growth inhibition,[2]; at 33.0 µM,94% (active)
same,growth inhibition,[2]; [12],94% (active)
same,growth inhibition,[2]; at 50.0 µM,85.2% (active)
same,growth inhibition,[2]; at 100.0 µM,94% (active)
same,growth inhibition,[3]; [11],8%
same,growth inhibition,[3]; [12],90% (active)
same,growth inhibition,[3]; at 50.0 µM,82% (active)
same,growth inhibition,[4]; [11],43%
same,growth inhibition,[4]; [12],91% (active)
same,growth inhibition,[4]; at 50.0 µM,79.2% (active)
same,growth inhibition,[5]; at 1.2 µM,8%
same,growth inhibition,[5]; at 3.7 µM,4%
same,growth inhibition,[5]; [11],4%
same,growth inhibition,[5]; at 11.0 µM,26%
same,growth inhibition,[5]; at 33.0 µM,96% (active)
same,growth inhibition,[5]; [12],91% (active)
same,growth inhibition,[5]; at 50.0 µM,75.7% (active)
same,growth inhibition,[5]; at 100.0 µM,95% (active)
same,growth inhibition,[6]; [11],16%
same,growth inhibition,[6]; [12],92% (active)
same,growth inhibition,[6]; at 50.0 µM,75.8% (active)
O=C1C2CCN(CC2)C1CN1CCOCC1 (configuration not stated),growth inhibition,[1]; [11],15%
same,growth inhibition,[1]; [12],22%
same,growth inhibition,[1]; at 50.0 µM,88.3% (active)
same,growth inhibition,[2]; [11],22%
same,growth inhibition,[2]; [12],-8%
same,growth inhibition,[2]; at 50.0 µM,90.8% (active)
same,growth inhibition,[3]; [11],3%
same,growth inhibition,[3]; [12],8%
same,growth inhibition,[3]; at 50.0 µM,87.2% (active)
same,growth inhibition,[4]; [11],10%
same,growth inhibition,[4]; [12],11%
same,growth inhibition,[4]; at 50.0 µM,19.2%
same,growth inhibition,[5]; [11],-1%
same,growth inhibition,[5]; [12],2%
same,growth inhibition,[5]; at 50.0 µM,89.1% (active)
same,growth inhibition,[6]; [11],10%
same,growth inhibition,[6]; [12],16%
O=C1NC(=S)NC(=O)C1=C/C=C/c1ccccc1,growth inhibition,[1]; [11],33%
same,growth inhibition,[1]; [12],40%
same,growth inhibition,[1]; at 50.0 µM,73% (active)
same,growth inhibition,[2]; [11],40%
same,growth inhibition,[2]; [12],32%
same,growth inhibition,[2]; at 50.0 µM,46.6%
same,growth inhibition,[3]; [11],4%
same,growth inhibition,[3]; [12],89% (active)
same,growth inhibition,[3]; at 50.0 µM,79.7% (active)
same,growth inhibition,[4]; [11],44%
same,growth inhibition,[4]; [12],89% (active)
same,growth inhibition,[4]; at 50.0 µM,31.8%
same,growth inhibition,[5]; [11],26%
same,growth inhibition,[5]; [12],84% (active)
same,growth inhibition,[5]; at 50.0 µM,73.7% (active)
same,growth inhibition,[7]; at 1.2 µM,-15%
same,growth inhibition,[7]; at 3.7 µM,-3%
same,growth inhibition,[7]; at 11.0 µM,2%
same,growth inhibition,[7]; at 33.0 µM,46%
same,growth inhibition,[7]; at 100.0 µM,98% (active)
same,growth inhibition,[6]; [11],29%
same,growth inhibition,[6]; [12],33%
same,growth inhibition,[6]; at 50.0 µM,69.7%
CC(C)(Br)C(=O)C(Br)Br,growth inhibition,[1]; [11],97% (active)
same,growth inhibition,[1]; [12],99% (active)
same,growth inhibition,[1]; at 50.0 µM,86.3% (active)
same,growth inhibition,[2]; [11],100% (active)
same,growth inhibition,[2]; [12],99% (active)
same,growth inhibition,[2]; at 50.0 µM,89% (active)
same,growth inhibition,[3]; [11],98% (active)
same,growth inhibition,[3]; [12],99% (active)
same,growth inhibition,[3]; at 50.0 µM,89.7% (active)
same,growth inhibition,[4]; [11],95% (active)
same,growth inhibition,[4]; [12],99% (active)
same,growth inhibition,[4]; at 50.0 µM,88.8% (active)
same,growth inhibition,[5]; [11],100% (active)
same,growth inhibition,[5]; [12],99% (active)
same,growth inhibition,[5]; at 50.0 µM,88.7% (active)
same,growth inhibition,[6]; [11],98% (active)
same,growth inhibition,[6]; [12],98% (active)
C/C(=N\N=C(N)N)C(CN1CCOCC1)C(c1ccccc1)c1c(O)c2ccccc2oc1=O (configuration not stated),growth inhibition,[8]; at 1.2 µM,-6%
same,growth inhibition,[8]; at 3.7 µM,-3%
same,growth inhibition,[8]; at 11.0 µM,-6%
same,growth inhibition,[8]; at 33.0 µM,-3%
same,growth inhibition,[8]; at 100.0 µM,10%
same,growth inhibition,[9]; at 1.2 µM,1%
same,growth inhibition,[9]; at 3.7 µM,-2%
same,growth inhibition,[9]; at 11.0 µM,0%
same,growth inhibition,[9]; at 33.0 µM,37%
same,growth inhibition,[9]; at 100.0 µM,48%
same,growth inhibition,[1]; at 1.2 µM,3%
same,growth inhibition,[1]; at 3.7 µM,5%
same,growth inhibition,[1]; [11],78% (active)
same,growth inhibition,[1]; at 11.0 µM,-15%
same,growth inhibition,[1]; at 33.0 µM,21%
same,growth inhibition,[1]; [12],78% (active)
same,growth inhibition,[1]; at 50.0 µM,86.5% (active)
same,growth inhibition,[1]; at 100.0 µM,94% (active)
same,growth inhibition,[2]; at 1.2 µM,1%
same,growth inhibition,[2]; at 3.7 µM,1%
same,growth inhibition,[2]; [11],59%
same,growth inhibition,[2]; at 11.0 µM,-3%
same,growth inhibition,[2]; at 33.0 µM,8%
same,growth inhibition,[2]; [12],59%
same,growth inhibition,[2]; at 50.0 µM,80.7% (active)
same,growth inhibition,[2]; at 100.0 µM,51%
same,growth inhibition,[3]; [11],88% (active)
same,growth inhibition,[3]; [12],88% (active)
same,growth inhibition,[3]; at 50.0 µM,86% (active)
same,growth inhibition,[10],0%

# Source: PubChem BioAssay (NCI)
